According to PubChem BioAssay AID1159580 (chemical genetic matrix, 2015):
Where “and” joins values, the source holds several entries; their conditions need not be identical. Identical values can stand only once. Among all 5,500 compounds or so, about 2,000 (36%) were called active. Inconclusive results (about 18%) are left out. Rule as the data show it: active = normalized growth mostly below about 0.91 (no sharp cut-off); inconclusive = no clear call, values can overlap the other calls; inactive = mostly above about 0.92. This is one part of the list.

Experiment: chemical genetic growth profiling, strain panel (AID 1159580);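 also: tested at 20 µM; growth read once vehicle control cultures reached saturation at 30 °C; 1 = growth at the plate median or of vehicle wells; lower values mean less growth of the strain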
Conditions: growth OD

Measured: normalized growth

O=C1OC(=O)C2C3CCC(O3)C12 (stereo not given)
active: S. cerevisiae deletion strains, locus YLR113W, strain HOG1, stronger effect = lower value 0.843 | S. cerevisiae deletion strains, locus YNL298W, strain CLA4, stronger effect = lower value 0.901
inactive: S. cerevisiae deletion strains, locus YKL009W, strain mrt4, stronger effect = lower value 0.895 | S. cerevisiae deletion strains, locus YKL068W, stronger effect = lower value 1 | S. cerevisiae deletion strains, locus YKL085W, strain MDH1 (second series), stronger effect = lower value 1.01 | S. cerevisiae deletion strains, locus YKL085W, strain MDH1, stronger effect = lower value 1.01 | S. cerevisiae deletion strains, locus YKL160W, strain elf1, stronger effect = lower value 1.04 | S. cerevisiae deletion strains, locus YKL190W, strain CNB1, stronger effect = lower value 0.991 | S. cerevisiae deletion strains, locus YKR001C, strain vps1, stronger effect = lower value 0.95 | S. cerevisiae deletion strains, locus YKR026C, strain gcn3, stronger effect = lower value 1 | S. cerevisiae deletion strains, locus YKR091W, strain srl3, stronger effect = lower value 1.01 | S. cerevisiae deletion strains, locus YLL001W, strain dnm1, stronger effect = lower value 0.995 | S. cerevisiae deletion strains, locus YLL026W, stronger effect = lower value 1 | S. cerevisiae deletion strains, locus YLL041C, strain sdh2, stronger effect = lower value 1.02 | S. cerevisiae deletion strains, locus YLR027C, strain aat2, stronger effect = lower value 0.994 | S. cerevisiae deletion strains, locus YLR039C, strain RIC1, stronger effect = lower value 1.06 | S. cerevisiae deletion strains, locus YLR058C, strain SHM2, stronger effect = lower value 1.01 | S. cerevisiae deletion strains, locus YLR102C, strain apc9, stronger effect = lower value 0.972 | S. cerevisiae deletion strains, locus YLR221C, strain rsa3, stronger effect = lower value 0.983 | S. cerevisiae deletion strains, locus YLR258W, strain gsy2, stronger effect = lower value 1.02 | S. cerevisiae deletion strains, locus YLR262C, strain YPT6 (second series), stronger effect = lower value 1.06 | S. cerevisiae deletion strains, locus YLR262C, strain YPT6, stronger effect = lower value 1.06 | S. cerevisiae deletion strains, locus YLR268W, strain sec22, stronger effect = lower value 0.979 | S. cerevisiae deletion strains, locus YLR320W, strain mms22, stronger effect = lower value 1 | S. cerevisiae deletion strains, locus YLR330W, strain CHS5, stronger effect = lower value 1 | S. cerevisiae deletion strains, locus YLR342W, strain FKS1 (second series), stronger effect = lower value 1.02 | S. cerevisiae deletion strains, locus YLR342W, strain FKS1, stronger effect = lower value 1.03 | S. cerevisiae deletion strains, locus YLR357W, strain rsc2, stronger effect = lower value 1.01 | S. cerevisiae deletion strains, locus YLR370C, strain arc18, stronger effect = lower value 0.999 | S. cerevisiae deletion strains, locus YLR371W, strain rom2, stronger effect = lower value 0.959 | S. cerevisiae deletion strains, locus YLR384C, strain iki3, stronger effect = lower value 1.01 | S. cerevisiae deletion strains, locus YLR418C, strain cdc73, stronger effect = lower value 0.928 | S. cerevisiae deletion strains, locus YML016C, strain PPZ1, stronger effect = lower value 1.01 | S. cerevisiae deletion strains, locus YML032C, strain rad52, stronger effect = lower value 0.968 | S. cerevisiae deletion strains, locus YML120C, strain ndi1, stronger effect = lower value 0.998 | S. cerevisiae deletion strains, locus YML124C, strain tub3, stronger effect = lower value 0.986 | S. cerevisiae deletion strains, locus YMR058W, strain fet3, stronger effect = lower value 1 | S. cerevisiae deletion strains, locus YMR078C, strain ctf18, stronger effect = lower value 0.963 | S. cerevisiae deletion strains, locus YMR125W, strain sto1, stronger effect = lower value 1.01 | S. cerevisiae deletion strains, locus YMR129W, stronger effect = lower value 1 | S. cerevisiae deletion strains, locus YMR205C, strain PFK2, stronger effect = lower value 1.03 | S. cerevisiae deletion strains, locus YMR223W, strain ubp8, stronger effect = lower value 0.989 | S. cerevisiae deletion strains, locus YMR231W, strain pep5, stronger effect = lower value 0.988 | S. cerevisiae deletion strains, locus YMR263W, strain SAP30, stronger effect = lower value 1.03 | S. cerevisiae deletion strains, locus YMR307W, strain GAS1, stronger effect = lower value 1.02 | S. cerevisiae deletion strains, locus YNL067W, strain RPL9B, stronger effect = lower value 1.01 | S. cerevisiae deletion strains, locus YNL071W, strain lat1, stronger effect = lower value 1 | S. cerevisiae deletion strains, locus YNL128W, strain TEP1, stronger effect = lower value 1.01 | S. cerevisiae deletion strains, locus YNL153C, strain GIM3, stronger effect = lower value 1.01 | S. cerevisiae deletion strains, locus YNL175C, strain NOP13, stronger effect = lower value 1.02 | S. cerevisiae deletion strains, locus YNL183C, strain NPR1, stronger effect = lower value 0.887 | S. cerevisiae deletion strains, locus YNL197C, strain WHI3, stronger effect = lower value 1.01 | S. cerevisiae deletion strains, locus YNL209W, strain ssb2, stronger effect = lower value 0.994 | S. cerevisiae deletion strains, locus YNL224C, strain SQS1, stronger effect = lower value 1.01 | S. cerevisiae deletion strains, locus YNL233W, strain BNI4, stronger effect = lower value 1.02 | S. cerevisiae deletion strains, locus YNL248C, strain rpa49, stronger effect = lower value 1.05 | S. cerevisiae deletion strains, locus YNL250W, strain rad50, stronger effect = lower value 0.93 | S. cerevisiae deletion strains, locus YNL271C, strain bni1, stronger effect = lower value 0.967 | S. cerevisiae deletion strains, locus YNL307C, strain MCK1, stronger effect = lower value 0.977 | S. cerevisiae deletion strains, locus YNL322C, strain KRE1 (second series), stronger effect = lower value 1.01 | S. cerevisiae deletion strains, locus YNL322C, strain KRE1, stronger effect = lower value 1.02 | S. cerevisiae deletion strains, locus YNR049C, strain mso1, stronger effect = lower value 1.01 | S. cerevisiae deletion strains, locus YNR052C, strain pop2, stronger effect = lower value 0.983 | S. cerevisiae deletion strains, locus YOL006C, strain TOP1, stronger effect = lower value 1.03 | S. cerevisiae deletion strains, locus YOL012C, strain htz1 0.735 | S. cerevisiae deletion strains, locus YOL147C, strain pex11, stronger effect = lower value 0.973 | S. cerevisiae deletion strains, locus YOR001W, strain rrp6, stronger effect = lower value 0.964 | S. cerevisiae deletion strains, locus YOR061W, strain CKA2, stronger effect = lower value 1.01 | S. cerevisiae deletion strains, locus YOR069W, strain VPS5, stronger effect = lower value 1.02 | S. cerevisiae deletion strains, locus YOR070C, strain gyp1, stronger effect = lower value 1.02 | S. cerevisiae deletion strains, locus YOR080W, strain dia2, stronger effect = lower value 1.01 | S. cerevisiae deletion strains, locus YOR083W, strain WHI5 (second series), stronger effect = lower value 1.01 | S. cerevisiae deletion strains, locus YOR083W, strain WHI5, stronger effect = lower value 1.04 | S. cerevisiae deletion strains, locus YOR106W, strain vam3, stronger effect = lower value 1.05 | S. cerevisiae deletion strains, locus YOR136W, strain idh2, stronger effect = lower value 0.964 | S. cerevisiae deletion strains, locus YOR144C, strain elg1, stronger effect = lower value 0.982 | S. cerevisiae deletion strains, locus YOR184W, strain ser1, stronger effect = lower value 0.979 | S. cerevisiae deletion strains, locus YOR231W, strain MKK1, stronger effect = lower value 0.89 | S. cerevisiae deletion strains, locus YOR265W, strain rbl2, stronger effect = lower value 1.01 | S. cerevisiae deletion strains, locus YOR270C, strain vph1, stronger effect = lower value 1.03 | S. cerevisiae deletion strains, locus YOR290C, strain snf2, stronger effect = lower value 1.05 | S. cerevisiae deletion strains, locus YOR316C, strain cot1, stronger effect = lower value 0.979 | S. cerevisiae deletion strains, locus YPL051W, strain arl3, stronger effect = lower value 1.03 | S. cerevisiae deletion strains, locus YPL055C, strain LGE1, stronger effect = lower value 0.959 and 1.03 | S. cerevisiae deletion strains, locus YPL078C, strain atp4, stronger effect = lower value 1.06 | S. cerevisiae deletion strains, locus YPL106C, strain sse1, stronger effect = lower value 1.04 | S. cerevisiae deletion strains, locus YPL240C, strain hsp82, stronger effect = lower value 1 | S. cerevisiae deletion strains, locus YPL241C, strain CIN2, stronger effect = lower value 1.01 | S. cerevisiae deletion strains, locus YPL256C, strain CLN2, stronger effect = lower value 0.926 | S. cerevisiae deletion strains, locus YPR119W, strain clb2, stronger effect = lower value 0.968 | S. cerevisiae deletion strains, locus YPR141C, strain kar3, stronger effect = lower value 0.957 | S. cerevisiae deletion strains, locus YPR163C, strain tif3, stronger effect = lower value 0.96 | S. cerevisiae deletion strains, locus YPR167C, strain met16, stronger effect = lower value 0.977 | S. cerevisiae deletion strains, strain wtn01, stronger effect = lower value 0.983 | S. cerevisiae strains, strain wild type, stronger effect = lower value 1.01
